Screen size: about 1,300 compounds; about 25 (2%) were called active. How the calls were made is not given here. Shown is part of a subset that was picked to be rich in actives.
Biological target: Estrogen receptor (Homo sapiens) (UniProt P03372)
Experiment: blockers of coactivator recruitment to ERα – biochemical, LOPAC library, TR-FRET, primary screen (AID 694);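 further: receptor was agonist-bound with estradiol present during the assay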
Settings: TR-FRET ERalpha-coactivator peptide binding, stronger effect = higher value

Sequence of Estrogen receptor (Homo sapiens) (P03372 whole entry, looked up): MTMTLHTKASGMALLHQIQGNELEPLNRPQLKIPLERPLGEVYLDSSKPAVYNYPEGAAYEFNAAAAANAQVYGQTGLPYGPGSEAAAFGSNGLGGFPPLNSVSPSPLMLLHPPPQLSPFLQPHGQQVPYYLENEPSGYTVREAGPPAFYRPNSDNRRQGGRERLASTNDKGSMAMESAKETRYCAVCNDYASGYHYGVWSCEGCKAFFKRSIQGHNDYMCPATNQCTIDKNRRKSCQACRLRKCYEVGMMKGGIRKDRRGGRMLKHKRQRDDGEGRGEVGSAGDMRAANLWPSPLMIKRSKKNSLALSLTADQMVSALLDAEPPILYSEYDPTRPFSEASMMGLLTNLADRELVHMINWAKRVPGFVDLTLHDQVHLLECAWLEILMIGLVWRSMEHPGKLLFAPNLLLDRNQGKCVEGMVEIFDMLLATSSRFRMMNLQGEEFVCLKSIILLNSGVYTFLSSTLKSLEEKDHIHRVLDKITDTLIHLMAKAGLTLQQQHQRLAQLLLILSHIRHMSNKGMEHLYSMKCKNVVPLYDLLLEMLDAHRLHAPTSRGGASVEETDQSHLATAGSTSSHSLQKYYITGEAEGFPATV

| Compound | inhibition (at 45 µM) | inhibition (inhibition, at 15 µM) [%] |
| --- | --- | --- |
| Cc1cnc(NC(=O)C2=C(O)c3ccccc3S(=O)(=O)N2C)s1 | 1.42% (inactive) | -3.85 |
| CC(C)C[C@H](NC(=O)[C@H](O)[C@H](N)Cc1ccccc1)C(=O)O | -1.92% (inactive) | -0.07 |
| C[C@]12CCC(=O)C=C1CC[C@@H]1[C@@H]2[C@@H](O)C[C@@]2(C)[C@H]1CC[C@]2(O)C(=O)COC(=O)CCC(=O)O | 0.81% (inactive) | 1.7 |
| COc1ccccc1N1CCN(CCN(C(=O)c2ccc(F)cc2)c2ccccn2)CC1 | -4.33% (inactive) | 1.39 |
| NC(C(=O)N[C@@H]1C(=O)N2C(C(=O)O)=C(Cl)CS[C@H]12)c1ccccc1 (some centres not stated) | -11.2% (inactive) | -2.54 |
| OC[C@H]1O[C@@H](n2cnc3c(NC4CCCCC4)ncnc32)[C@H](O)[C@@H]1O | -1.41% (inactive) | -1.34 |
| Nn1nnc2ccccc21 | -3.33% (inactive) | -2.11 |
| NC(N)=NCCC[C@H](N)C(=O)O | -2.21% (inactive) | -4 |
| COc1cc(C(=O)OCCCN2CCCN(CCCOC(=O)c3cc(OC)c(OC)c(OC)c3)CC2)cc(OC)c1OC | -2.88% (inactive) | -1.75 |
| NC(=S)NCCCC(N)C(=O)O (configuration not stated) | -4.72% (inactive) | 3.62 |
| CCCCCCC/C=C\CCCCCCCCC(=O)O | 63.2% (inactive) | 46.6 |
| O=C(O)CCCCCC[C@H]1C(=O)NC(=O)N1CC[C@@H](O)C1CCCCC1 | 4.54% (inactive) | 37.6 |
| NCCNC(=O)c1ccc(Cl)cc1 | -1.66% (inactive) | 0.74 |
| CSc1nc(N)c2ncn([C@@H]3O[C@H](COP(=O)(O)OP(=O)(O)OP(=O)(O)O)[C@H](O)C3O)c2n1 (some centres not stated) | -1.74% (inactive) | -5.35 |
| CC(C)(C)c1onc(OCP(=O)(O)O)c1CC(N)C(=O)O (configuration not stated) | -28.3% (inactive) | -2.65 |
| COc1cc2c(CCNC(C)=O)c[nH]c2cc1O | -5.77% (inactive) | -3 |
| CC[N+](CC)(CC)CC(=O)Nc1c(C)cccc1C | -2.22% (inactive) | 1.79 |
| CC(C)[N+](C)(CCOC(=O)C1c2ccccc2Oc2ccccc21)C(C)C | 7.96% (inactive) | 8.56 |
| CSc1ccc2c(c1)N(CCC1CCCCN1C)c1ccccc1S2 (configuration not stated) | 13.6% (inactive) | 10.5 |
| COc1ccccc1N1CCN(CCCNc2c(C)c(=O)n(C)c(=O)n2C)CC1 | -0.24% (inactive) | 1.69 |
| CCCn1c(=O)c2[nH]c(-c3ccc(OCC(=O)Nc4ccc(C#N)cc4)cc3)nc2n(CCC)c1=O | 46.8% (inactive) | 8.2 |
| O=c1[nH]cnc2[nH]ncc12 | -22.8% (inactive) | -0.71 |
| COc1cc2c(cc1O)CC[C@@H]1[C@@H]2CC[C@]2(C)[C@@H](O)CC[C@@H]12 | 1.97% (inactive) | 3.36 |
| Cc1c(C)c2c(c(C)c1O)CCC(C)(CN1CCN(c3cc(N4CCCC4)nc(N4CCCC4)n3)CC1)O2 (configuration not stated) | -11.9% (inactive) | -0.19 |

| Compound | inhibition (at 45 µM) | inhibition (inhibition, at 15 µM) [%] |
| --- | --- | --- |
| CCCCCCCCCCC/C=C\C(C)(C)/C=C\CCCC(=O)O | 33.3% (inactive) | 17.4 |
| O=C(O)c1cc([N+](=O)[O-])ccc1NCCCc1ccccc1 | 1.89% (inactive) | -3.54 |
| CCCCCCCC/C=C\CCCCCCCC(=O)NCCO | 7.02% (inactive) | 9.1 |
| CCSC(=N)N | -21.8% (inactive) | 0.66 |
| Nc1nc(Cl)nc2c1ncn2[C@@H]1O[C@H](COP(=O)(O)OP(=O)(O)OP(=O)(O)O)[C@H](O)C1O (some centres not stated) | -8.59% (inactive) | -0.94 |
| N=c1c[n+](N2CCOCC2)[n-]o1 | 3.79% (inactive) | 4.24 |
| O=c1c(O)c(-c2ccc(O)c(O)c2)oc2cc(O)cc(O)c12 | 59.6% (inactive) | 26.6 |
| Cn1cnc2c(NCc3ccccc3)nc(NCCO)nc21 | 3.75% (inactive) | 1.76 |
| COC(=O)c1c(-c2cc(OC)c(OC)c(OC)c2)c2ccnc(OCc3ncccn3)c2c(=O)n1Cc1ccnc(C)c1 | -0.01% (inactive) | 7.82 |
| O=c1c(O)c(-c2cc(O)c(O)c(O)c2)oc2cc(O)cc(O)c12 | 84% [fluorescence artefact?] (active) | 62.7 |
| CC(C)C[C@H](NC(=O)[C@@H](O)[C@H](N)Cc1ccccc1)C(=O)O | -3.72% (inactive) | 0.08 |
| O=c1cc(O)cc(/C=C/c2ccc(O)c(O)c2)o1 | 5.73% (inactive) | 4.2 |
| COc1cc(C(O)C(=O)O)ccc1O (configuration not stated) | -7.3% (inactive) | 0.57 |
| C=CC[C@H](N)C(=O)O | -2.53% (inactive) | -5.06 |
| O=C1c2c(O)cc(O)cc2OC(c2ccc(O)c(O)c2)C1O (configuration not stated) | 7.88% (inactive) | 5.23 |
| CC(=O)NCCc1c[nH]c2ccc(O)cc12 | -5.1% (inactive) | 4.29 |
| N#CC(=C(\N)Sc1ccccc1N)/C(C#N)=C(/N)Sc1ccccc1N | -6.45% (inactive) | -2.12 |
| CN1CCc2cc(Cl)c(O)cc2[C@@H](c2ccccc2)C1 | 1.68% (inactive) | 0.35 |
| CC1=C(CC(=O)O)c2cc(F)ccc2/C1=C\c1ccc(S(C)(=O)=O)cc1 | 2.44% (inactive) | 2.34 |
| NCCC(=O)NCCc1cnc[nH]1 | -9.27% (inactive) | 2.24 |
| CN[C@H](CC(=O)O)C(=O)O | -0.69% (inactive) | -0.99 |
| COC(=O)[C@H](NC(=O)c1cc(-c2ccccc2)nc2ccccc12)c1ccccc1 | 1.85% (inactive) | 2.38 |
| NC(N)=N[C@@H](CCC(=O)O)C(=O)O | -1.09% (inactive) | 5.9 |
| Cc1cccc(/C=C/c2ccccc2)n1 | 4.39% (inactive) | 12.3 |

| Compound | inhibition (at 45 µM) | inhibition (inhibition, at 15 µM) [%] |
| --- | --- | --- |
| Nc1nc2c(nc(Br)n2C2OC3COP(=O)(O)O[C@@H]3C2O)c(=O)[nH]1 (some centres not stated) | -3.13% (inactive) | -2.06 |
| Oc1ccc(-c2nc(-c3ccc(F)cc3)c(-c3ccncc3)[nH]2)cc1 | -3.04% (inactive) | -1.6 |
| CC(C)(C)c1ccc(S(=O)(=O)/C=C/C#N)cc1 | -4.31% (inactive) | -2.91 |
| COc1cc(/C=C(\C#N)C(=O)c2ccc(O)c(O)c2)cc(I)c1O | 28.7% (inactive) | 13.7 |
| CCCn1c(=O)c2c(ncn2C)n(CCC)c1=O | 5.51% (inactive) | -1.66 |
| NC[C@@H]1O[C@H](C23CC4CC(CC(C4)C2)C3)Cc2c1ccc(O)c2O | 6.83% (inactive) | -1.93 |
| COc1ccc2[nH]c(I)c(CCNC(C)=O)c2c1 | -2.05% (inactive) | -4.11 |
| Nc1ccc(N2C(=O)c3ccccc3C2=O)c(Cl)c1 | -4.66% (inactive) | -3.36 |
| O=C(O)CCC(NC(=O)c1ccccc1C(=O)O)C(=O)O (configuration not stated) | -0.22% (inactive) | 0.4 |
| OC[C@H]1O[C@@H](n2cnc3c(N[C@H]4CC5CCC4C5)ncnc32)[C@H](O)[C@@H]1O (some centres not stated) | -7.11% (inactive) | -3.27 |
| O=Nc1ccc2oc(=O)ccc2c1 | 0.4% (inactive) | 0.59 |
| NC(N)=[N+]1CCc2ccccc2C1 | -8.81% (inactive) | 1.64 |
| NC(CO)C(=O)NNCc1ccc(O)c(O)c1O (configuration not stated) | 90.3% [fluorescence artefact?] (active) | 63.1 |
| N#C/C(=C\c1ccc(O)c(O)c1)C(=O)c1ccc(O)c(O)c1 | 59.5% [fluorescence artefact?] (active) | 57.3 |
| CCCCCCCCCCCCCCSCC(=O)O | 97.7% [fluorescence artefact?] (active) | 66.6 |
| OCCN1CCN(CC/C=C2/c3ccccc3Sc3ccc(C(F)(F)F)cc32)CC1 | 3.87% (inactive) | 3.25 |
| NS(=O)(=O)c1cc2c(cc1Cl)NC=NS2(=O)=O | -2.72% (inactive) | 1.82 |
| Nc1nc2c(ncn2COC(CO)CO)c(=O)[nH]1 | -3.37% (inactive) | -1.7 |
| O=S(=O)(O)C1CCNCC1 | 1.25% (inactive) | 4.59 |
| Nc1nc(SCc2ccc([N+](=O)[O-])cc2)c2ncn([C@@H]3O[C@H](CO)[C@H](O)C3O)c2n1 (some centres not stated) | -19.1% (inactive) | -4.91 |
| Cn1c(=O)c2[nH]c(C3CCCC3)nc2n(C)c1=O | 1.28% (inactive) | -1.01 |
| CC(=O)O[C@H]1CC2(C)[C@@H](C[C@@H](O)[C@H]3[C@@]4(C)CC[C@@H](O)[C@@H](C)[C@@H]4CC[C@@]32C)C1=C(CCC=C(C)C)C(=O)O (some centres not stated) | 80.4% (inactive) | 14.2 |
| CC(=O)NCCc1ccc(O)c(O)c1 | -22% (inactive) | -4.7 |

From PubChem BioAssay AID694 (Emory University Molecular Libraries Screening Center, 2007)
